Compound activity as filed in PubChem BioAssay.
Rows were chosen to be rich in hits. Some 1.3% of all compounds tested hit in one or more screens of this group.
FEN1 inhibitor: inhibitors of human flap endonuclease 1 | Recombinant FEN1 flap cleavage, fluorescence, 15 min | Potency, µM (series often up to 114 µM), for the others: at the top dose activity change, negative = inhibition, actives largely listed as inhibitors | actives 0.35% (n = 390,000) | AID 588795; also: potency is read from the fitted curve at half-maximal effect; % is scaled to controls: 0 for no effect and ±100 for the full control effect; nearly all actives have a fitted effect of over 65% in size
Target sequence (P39748 whole entry, looked up): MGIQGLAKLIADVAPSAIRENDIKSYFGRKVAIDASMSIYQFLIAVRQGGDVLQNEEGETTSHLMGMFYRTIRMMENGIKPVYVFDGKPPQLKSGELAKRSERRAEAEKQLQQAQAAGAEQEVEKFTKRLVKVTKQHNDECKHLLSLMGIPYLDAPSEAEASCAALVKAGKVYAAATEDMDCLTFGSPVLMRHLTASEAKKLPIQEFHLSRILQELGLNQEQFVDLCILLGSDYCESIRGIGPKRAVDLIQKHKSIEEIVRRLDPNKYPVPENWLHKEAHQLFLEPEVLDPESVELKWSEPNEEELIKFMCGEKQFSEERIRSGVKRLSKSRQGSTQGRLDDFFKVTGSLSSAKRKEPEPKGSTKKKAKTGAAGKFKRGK
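Enzyme 10 nM, 15 min RT preincubation with compound; start with substrate 50 nM final; reads at 0 and 15 min; qHTS titration, four-parameter Hill fit.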
GRP78 ERSR act: inducers of ER stress response in human glioma cells; U87-MG GRP78 promoter luciferase reporter, 16 h; Potency, µM, for the others: at the top dose activation, hits mostly activators; actives 0.02% (n = 420,000); AID 602332; also: potency is read from the fitted curve at half-maximal effect; series mostly up to about 76 µM; % of control where 0% means no effect; nearly all actives have a fitted effect of over 35% in size
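Stably transfected U87-MG human glioma cells carrying a GRP78-based luminescent sensor were seeded at 1000 cells/well, pin-dosed with compounds and incubated 16 h. Luciferase reagent was then added, and end-point luminescence was read after 10 min at room temperature.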
Pin1 inhibitor: human Pin1 inhibition; Pin1 FP peptide displacement, HiFluor488, 10 min; Q13526; actives 0.009% (n = 390,000); Potency, µM (titrated, usually from 115 µM), without a hit: at the top dose activity, negative = inhibition, actives largely listed as inhibitors; AID 504891; active = well fitted inhibition curve with a large enough effect in the polarisation, with a control signal flat, not every such curve was filed as active; inconclusive = small, poorly fitted or top-dose-only effect, or effect the other way, or a change in a side signal; inactive = no such curve, though single readings can be large or run the other way; the % refers to the polarisation; also: potency is read from the fitted curve at half-maximal effect; % is scaled to controls: 0 for no effect and ±100 for the full control effect
Target sequence (Q13526 whole entry, looked up): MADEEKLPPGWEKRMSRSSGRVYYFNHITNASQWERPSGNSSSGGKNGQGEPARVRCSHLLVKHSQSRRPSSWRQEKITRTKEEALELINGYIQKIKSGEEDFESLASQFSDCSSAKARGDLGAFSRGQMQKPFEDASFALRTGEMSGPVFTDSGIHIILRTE
PI5P4Ka inh: inhibitors of human PI5P4K alpha | P48426 | max response, % | PI5P4Kalpha enzyme, ADP-Glo luminescence, 60 min; active compounds read low | actives 1.2% (n = 330,000) | AID 652105; active = max response of -50% or lower; inconclusive = between -30% and -50%; inactive = -30% or higher; also: value at the top dose of about 77 µM; % is scaled to controls: 0 for no effect and ±100 for the full control effect
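Compounds were pin-transferred onto PI5P4Kalpha and substrate in HEPES pH 7.4 buffer with EGTA, CHAPS and 5% DMSO. ATP (5 microM final) started the reaction, which ran 60 minutes at room temperature before ADP-Glo detection.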
WRN helicase inh-1: blocks human WRN helicase. Q14191. WRN helicase unwinding, fluorescent forked duplex, kinetic. Potency, µM (doses to about 114 µM), for inactives: at the top dose activity change, negative = inhibition, usual class: inhibitors. actives 0.46% (n = 360,000). AID 651768; also: potency is read from the fitted curve at half-maximal effect; % is scaled to controls: 0 for no effect and ±100 for the full control effect; nearly all actives have a fitted effect of over 55% in size
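Fluorescence dequenching readout, ex 525 nm/em 598 nm, kinetic mode: forked duplex DNA (100 nM final) with adjacent fluorophore and quencher unwound by WRN (20 nM final) with 2 mM ATP. Compound preincubation 15 min, room temperature.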
Tb PGK inh: inhibitors of T. brucei phosphoglycerate kinase; P07378; PGK/GAPDH coupled, Kinase-Glo luminescence, 60 min; Potency, µM (doses to about 57.5 µM), without a hit: at the highest dose activity change, negative = inhibition, usual class: inhibitors; actives 0.043% (n = 380,000); AID 602233; also: potency is read from the fitted curve at half-maximal effect; % is scaled to controls: 0 for no effect and ±100 for the full control effect; nearly all actives have a fitted effect of over 60% in size
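Luminescent ATP detection (Kinase-Glo Plus) follows a 60-minute room-temperature incubation, with wells lacking PGK as controls. Buffer: 100 mM TEA (pH 7.6), 5 mM MgCl2, 0.01% Tween-20. Coupling enzyme GAPDH (100 nM final) supplies unstable 1,3-BPG in-well.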
WRN helicase inh-2: WRN helicase inhibition, cherry-pick retest | Potency, µM (doses to about 57.1 µM), without a hit: at the top dose activity, negative = inhibition, usual class: inhibitors | WRN helicase DNA unwinding, fluorescence kinetic | actives 63% (n = 610) | AID 720497 | shares compounds with WRN helicase inh-1; also: potency is read from the fitted curve at half-maximal effect; nearly all actives have a fitted effect of over 65% in size
TO displacement: binds DNA, flagged in WRN inhibitor counterscreen; shares compounds with WRN helicase inh-1; thiazole orange DNA binding displacement, fluorescence; Potency, µM (series often up to 57.1 µM), inactives show top-dose activity change, negative = inhibition, actives largely listed as inhibitors; actives 10% (n = 610);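 also: drop in dye fluorescence marks compound binding to DNA; potency is read from the fitted curve at half-maximal effect; % is scaled to controls: 0 for no effect and ±100 for the full control effect; nearly all actives have a fitted effect of over 60% in size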
BLM helicase inh: counter-screen for WRN helicase inhibitors: human BLM helicase inhibition; Recombinant BLM helicase DNA unwinding, red fluorescence; Potency, µM (top dose mostly 57.1 µM), inactives show top-dose activity change, negative = inhibition, most hits filed as inhibitors; AID 720503; shares compounds with WRN helicase inh-1; actives 60% (n = 610); also: potency is read from the fitted curve at half-maximal effect; nearly all actives have a fitted effect of over 60% in size
* hit, by the source's call; i = inactive; ? = inconclusive; · = not tested or not shown; [ ] = dose if it differs, or a comment. Unless noted, calls follow the shape of the dose curve; as a rule, active = well fitted curve in the direction sought with a large enough effect; inconclusive = small, poorly fitted or top-dose-only effect, or another doubt; inactive = no such curve, though single readings can be large; an effect the other way counts as inactive or inconclusive.

SMILES	FEN1 inhibitor	GRP78 ERSR act	Pin1 inhibitor	PI5P4Ka inh	WRN helicase inh-1	Tb PGK inh	WRN helicase inh-2	TO displacement	BLM helicase inh
O=C1Nc2ccccc2C1=O	5%	-2%	3%	-4	4%	-11%	·	·	·
CCC1CN(Cc2cn[nH]c2-c2ccc(F)cc2)Cc2cc(OC)ccc2O1 (stereo not given)	·	-2%	·	·	·	·	·	·	·
COc1cccc(C2c3c(ncn(-c4ccccc4)c3=N)Oc3ccc4ccccc4c32)c1 (stereo not given)	·	·	41%	·	·	·	·	·	·
COc1cc(=O)n2c(c1C(=O)N(C)Cc1nonc1C)CCN(Cc1cc(C)ccc1C)CC2	·	-2%	·	·	·	·	·	·	·
Cc1cc(C)n2nc(C(=O)NCC3Cc4cccc(-c5ccc(S(C)(=O)=O)cc5)c4O3)cc2n1 (stereo not given)	·	3%	·	·	·	·	·	·	·
N=C1/C(=C\c2ccc(Br)o2)C(=O)N=C2SC(CC(=O)N3CCOCC3)=NN12	?	2%	50%	?	35µM*	-14%	?	-10%	?
Cc1cc(Nc2ccccc2C(=O)O)ccc1Cl	·	1%	·	·	·	·	·	·	·
COc1cccc(C(=O)N2CCCC(c3nc(SCCN4CCOCC4)ncc3C)C2)c1 (stereo not given)	·	-5%	·	·	·	·	·	·	·
CC1C=CC(C)C(C(=O)O)C1C(=O)O (stereo not given)	-6%	-4%	?	-1	?	?	14µM*	38%	4.8µM*
CC(=O)/C=C/c1ccc2c(c1)S(=O)(=O)N(C1CCCC1)[C@H]2CC(C)=O	?	-12%	·	·	·	·	·	·	·
COc1cccc(C(=O)NCC2Cc3c(F)ccc(-c4ncccn4)c3O2)c1OC (stereo not given)	·	-2%	·	·	·	·	·	·	·
Cc1ccc(NC(=O)c2cc(-n3cnnc3)ccc2Cl)cc1	-14%	-1%	3%	·	-10%	0%	·	·	·
COC(=O)c1ccccc1NC(=O)CCS(=O)(=O)c1ccc(Br)cc1	?	-1%	·	?	25µM*	?	9.6µM*	-8%	2.4µM*
CN1CCN(c2cc(N3CCN(C(=O)c4ccco4)CC3)c3c4c(onc24)-c2ccccc2C3=O)CC1	?	-5%	-3%	-17	?	-8%	·	·	·
Cc1cnc(-n2ncc(C(=O)N(C)CC3COCCO3)c2C2CC2)nc1-c1cccs1 (stereo not given)	·	0%	·	·	·	·	·	·	·
O=c1cc(N2CCNCC2)nc2sc(-c3ccncc3)nn12	·	·	?	·	·	·	6.1µM*	6.8µM*	1.2µM*
O=C1/C(=C\c2ccco2)SC(=S)N1c1ccc(O)cc1	-7%	-5%	2%	-11	-8%	-2%	·	·	·
C[C@@H]1NC(=O)N[C@@H]1CCCCCC(=O)O	2%	0%	4%	0	?	-6%	?	-1%	?
COc1cc(/C=C2/C(=O)NN(c3ccc(Cl)cc3)C2=O)cc(OC)c1O	-11%	-2%	35%	-3	-26%	-8%	·	·	·
Cc1ccccc1CN1C(=O)C(C)S/C1=N/N=C/c1ccco1 (stereo not given)	-12%	-3%	2%	-2	-7%	-8%	·	·	·
CCN1/C(=C/c2ccc3cc(C)ccc3[n+]2C)Sc2ccc3sccc3c21	?	-10%	11%	-24	89µM*	·	0.34µM*	0.22µM*	0.68µM*
COc1cc(/C=N/NC(=O)c2ccc3c(c2)OCCO3)c(Br)c(Br)c1O	?	2%	?	-29	?	-2%	?	-24%	?
CCCC(=O)NC1=C(Cl)C(=O)c2ccccc2C1=O	-33%	-14%	-8%	-58*	25µM*	-16%	-17%	4.8µM*	24µM*
O=C(N/N=C/c1ccco1)C1CC1	0%	1%	-3%	3	-15%	0%	·	·	·
COc1ccc(Cn2nnnc2CN(Cc2cc3cc(C)ccc3[nH]c2=O)C2CCCC2)cc1	-16%	1%	24%	·	-3%	-7%	·	·	·
SMILES	FEN1 inhibitor	GRP78 ERSR act	Pin1 inhibitor	PI5P4Ka inh	WRN helicase inh-1	Tb PGK inh	WRN helicase inh-2	TO displacement	BLM helicase inh
COc1cccc(C2c3c(ncn(-c4ccc(NC(C)=O)cc4)c3=N)Oc3ccc4ccccc4c32)c1 (stereo not given)	·	·	18%	·	·	·	·	·	·
COc1cc(N=Nc2cccc(S(N)(=O)=O)c2)c2ccccc2c1N	45µM*	0%	?	-29	?	-13%	?	?	?
COc1ccc(NC(=O)/C(C#N)=C\c2ccc(OCc3ccc(C(=O)O)cc3)c(OC)c2)cc1	?	1%	·	1	35µM*	-21%	-27%	?	?
CC(C)(C)OC(=O)NCc1nnc(-c2nc3ccccc3[nH]2)o1	·	·	0%	·	·	·	·	·	·
COc1cc(=O)n2c(c1C(=O)NC(C)c1ccco1)CCN(Cc1ccccc1Cl)CC2 (stereo not given)	·	-3%	·	·	·	·	·	·	·
CCN1/C(=C/c2cccc[n+]2C)Sc2ccc(OC)cc21	?	-2%	14%	3	3%[11.6 µM]	i	·	·	·
Cc1c(C(=O)N/N=C/c2ccc(O)c(Br)c2)sc(N)c1C#N	-32%	0%	?	-84*	-34%	1%	·	·	·
Cc1nn(C)cc1CN1CCOc2ccc(CN3CCC(Oc4cccnc4)CC3)cc2C1	·	1%	·	·	·	·	·	·	·
COc1cc(=O)n2c(c1C(=O)NC(C)c1ccco1)CCN(C(=O)c1[nH]c(C)cc1C)CC2 (stereo not given)	·	-4%	·	·	·	·	·	·	·
O=C1ON=C(c2ccc([N+](=O)[O-])cc2)/C1=C/c1ccccc1O	9%	1%	-6%	?	?	1%	-29%	-7%	-28%
O=C(NCc1cccs1)c1ccc2c(=O)n3nc(Nc4ccccc4)sc3nc2c1	12%	-1%	?	·	·	1%	19µM*	158%	3.4µM*
Cc1ccc(NC(=O)c2ccc(-n3cccn3)c([N+](=O)[O-])c2)cc1	-21%	1%	-9%	-5	-5%	-4%	·	·	·
O=C(O)c1ccccc1-c1ccc(/C=C/c2cc(C(F)(F)F)[nH]c(=O)n2)o1	-32%	-4%	?	?	79µM*	i	24µM*	i	-17%
CCc1sc(C(C2C(=O)CC(C)(C)CC2=O)C2C(=O)CC(C)(C)CC2=O)cc1[N+](=O)[O-]	-24%	-16%	-2%	?	32µM*	2%	22µM*	19µM*	22µM*
O=c1c(O)c(-c2ccc(O)c(O)c2)oc2cc(O)ccc12	?	0%	5%	?	2.4µM*	?	1.5µM*	-11%	0.86µM*
